Structures can show the parent of a compound that is named as a salt.
Legend:
Conditions in all cases: 20 µM
[1] = test system: Haemophilus parainfluenzae; test: growth AUC normalised to DMSO control (fraction of control); higher = less growth inhibition, active = hit call of the paper
How it was run: (§1)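 Pathogens passaged twice anaerobically were inoculated at a starting OD578 of 0.01 into pre-reduced mGAM plates with drug at 20 μM and 1% DMSO, sealed with breathable membranes. Haemophilus parainfluenzae medium was supplemented with hemin and NAD. OD578 was read hourly for 24 h, with three biological replicates. Growth-curve AUC was computed by the trapezoidal rule up to the exponential-to-stationary transition and normalised to DMSO controls on the same plate.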

[2] = test system: Salmonella enterica typhimurium; test: as above
How it was run: as §1

Shigella flexneri = test: as above
How it was run: as §1

Vibrio cholerae = test: as above
How it was run: as §1

[3] = test system: Yersinia pseudotuberculosis; test: as above
How it was run: as §1

P. vulgatus RND KO = test: growth AUC normalised to DMSO control (median) (fraction of control); higher = less growth inhibition, active = hit call of the paper
How it was run: (§2)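 Anaerobic growth was tracked hourly at OD578 for 24 h in 96-well plates of mGAM seeded at OD578 0.01 with each approved-drug library compound at 20 μM and 1% DMSO. Strains had first been passaged twice overnight without oxygen. Three biological replicates were run. The reported median is the area under the curve, calculated by the trapezoidal rule on curves truncated at entry into stationary phase and normalised to vehicle wells on the same plate.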

P. vulgatus WT = test: as above
How it was run: as §2

[4] = test system: S. enterica typhimurium WT; test: as above
How it was run: as §2

[5] = test system: S. enterica typhimurium tolC KO; test: as above
How it was run: as §2

Measured: growth AUC normalised to DMSO control
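Throughout, for growth AUC normalised to DMSO control (median): active when median AUC fell below 0.1.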

C[C@@H]1C[C@@H]([C@H](O)CC2CC(=O)NC(=O)C2)C(=O)[C@@H](C)C1 [Cycloheximide]
inactive: [1] 1.03 | [2] 1 | Shigella flexneri 1.04 | Vibrio cholerae 1.01 | [3] 0.999 | P. vulgatus RND KO 1.01 | P. vulgatus WT 1.01 | [4] 0.999 | [5] 0.999

CCCC(C)C1(CC)C(=O)NC(=O)NC1=O (stereo not given) [Pentobarbital]
inactive: [1] 1.02 | [2] 1.01 | Shigella flexneri 1.05 | Vibrio cholerae 0.999 | [3] 0.986 | P. vulgatus RND KO 1.05 | P. vulgatus WT 1.06 | [4] 1.01 | [5] 0.999

CN(C)C(=O)Oc1ccc[n+](C)c1 [Pyridostigmine iodide]
inactive: [1] 0.994 | [2] 1 | Shigella flexneri 1.03 | Vibrio cholerae 1.02 | [3] 0.992 | P. vulgatus RND KO 1 | P. vulgatus WT 1.03 | [4] 1.01 | [5] 0.991

CN1[C@@H]2CC[C@H]1C[C@@H](OC(=O)[C@H](CO)c1ccccc1)C2 [(L) Hyoscyamine]
inactive: [1] 0.945 | [2] 0.983 | Shigella flexneri 1.04 | Vibrio cholerae 1.05 | [3] 1.01 | P. vulgatus RND KO 1 | P. vulgatus WT 1 | [4] 1.01 | [5] 1

Oc1ccc2c3c1O[C@H]1[C@@H](O)CC[C@@]4(O)[C@@H](C2)N(CC2CCC2)CC[C@]314 [Nalbuphine hydrochloride]
inactive: [1] 0.982 | [2] 0.984 | Shigella flexneri 0.974 | Vibrio cholerae 0.984 | [3] 0.905 | P. vulgatus RND KO 0.997 | P. vulgatus WT 0.966 | [4] 0.988 | [5] 0.995

Source: the supplement of paper PMC12350171
